Experimental data taken from PubChem BioAssay (EPA / NIEHS).
“And” between values parts separate entries of the source, which are not always exact repeats. Equal values may be shown once. Some structures have more than one record in an assay (separate samples or runs), and their calls can disagree. The source made the active and inactive calls. How the source made its calls: active means hit-call score of the fitted dose curve at least 0.9, where 1 is the maximum; inactive means score below 0.9.

How the values were obtained:
[1] = read-out: Macrophage colony-stimulating factor (MCSF), CSF1 (gene 1435); experiment: BSK_hDFCGF_MCSF: BioMAP Diversity Plus: hDFCGF Assay for Macrophage colony-stimulating factor (MCSF) Biomarker Activity (AID 2283060); conditions: primary human foreskin fibroblasts; actives raise or lower the signal
Outline: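 Human foreskin fibroblast primary cultures; M-CSF measured by ELISA 24 hours after chemical dosing. Bidirectional fitting relative to DMSO, with overt cytotoxicity tracked by parallel SRB total-protein staining (0.1% SRB, 10% TCA fixation, 560 nm).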

[2] = BSK_hDFCGF_SRB: Viability Assessment in the BioMAP Diversity Plus: hDFCGF Assay (AID 2283061); conditions: primary human foreskin fibroblasts;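 further: cells exposed to compound for 24 h before the read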
Outline: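 Human foreskin fibroblasts in 96-well plates were treated 24 h. Total protein was measured by 0.1% SRB staining after 10% TCA fixation, read at 560 nm. Data were fitted bidirectionally against DMSO.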

[3] = read-out: TIMP metallopeptidase inhibitor 1 (TIMP1), TIMP1 (gene 7076); experiment: BSK_hDFCGF_TIMP1: BioMAP Diversity Plus: hDFCGF Assay for TIMP metallopeptidase inhibitor 1 (TIMP1) Biomarker Activity (AID 2283062); conditions: primary human foreskin fibroblasts; actives raise or lower the signal
Outline: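 Human foreskin fibroblast primary cultures dosed for 24 h; secreted/surface TIMP-1 quantified by ELISA. Bidirectional curve fitting against DMSO baseline; cytotoxicity tracked in parallel cultures by SRB total-protein staining.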

[4] = read-out: Monokine induced gamma interferon (MIG), CXCL9 (gene 4283); experiment: BSK_hDFCGF_MIG: BioMAP Diversity Plus: hDFCGF Assay for Monokine induced gamma interferon (MIG) Biomarker Activity (AID 2283063); conditions: primary human foreskin fibroblasts; actives raise or lower the signal
Outline: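 MIG/CXCL9 measured by ELISA 24 h after dosing primary human skin fibroblasts. Activity fitted in both directions against DMSO controls. Cytotoxicity was checked in parallel cultures by SRB staining read at 560 nm.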

[5] = read-out: Matrix Metallopeptidase 1 (MMP1), MMP1 (gene 4312); experiment: BSK_hDFCGF_MMP1: BioMAP Diversity Plus: hDFCGF Assay for Matrix Metallopeptidase 1 (MMP1) Biomarker Activity (AID 2283064); conditions: primary human foreskin fibroblasts; actives raise or lower the signal
Outline: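 hDFCGF primary fibroblasts (human foreskin); chemical added; 24 h; MMP1 by ELISA; bidirectional fit vs DMSO.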

[6] = read-out: Vascular cell adhesion molecule 1 (VCAM1), VCAM1 (gene 7412); experiment: BSK_hDFCGF_VCAM1: BioMAP Diversity Plus: hDFCGF Assay for Vascular cell adhesion molecule 1 (VCAM1) Biomarker Activity (AID 2283065); conditions: primary human foreskin fibroblasts; actives raise or lower the signal;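 on AC50: VCAM-1 protein level quantified by ELISA after 24 h chemical exposure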
Outline: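 Human foreskin fibroblast primary cells dosed with chemical, VCAM-1 measured by ELISA at 24 h. Bidirectional curve fitting relative to DMSO as negative control/baseline.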

[7] = read-out: Intercellular Adhesion Molecule 1 (ICAM1), ICAM1 (gene 3383); experiment: BSK_KF3CT_ICAM1: BioMAP Diversity Plus: KF3CT Assay for Intercellular Adhesion Molecule 1 (ICAM1) Biomarker Activity (AID 2283067); conditions: primary human keratinocytes with fibroblasts; actives raise or lower the signal
Outline: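 Human keratinocyte–foreskin fibroblast co-culture was treated for 24 h. Cell-surface ICAM-1 was quantified by ELISA, fitted bidirectionally relative to DMSO. Cytotoxicity was checked in parallel cultures by SRB total-protein staining.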

[8] = read-out: Interferon-gamma inducible Protein 10 (IP10), CXCL10 (gene 3627); experiment: BSK_KF3CT_IP10: BioMAP Diversity Plus: KF3CT Assay for Interferon-gamma inducible Protein 10 (IP10) Biomarker Activity (AID 2283068); conditions: primary human keratinocytes with fibroblasts; actives raise or lower the signal
Outline: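 ELISA read-out of IP-10 after 24 h chemical dosing of human skin primary co-culture (keratinocytes, foreskin fibroblasts). Gain or loss of signal relative to DMSO, bidirectional curve fit.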

[9] = BSK_KF3CT_SRB: Viability Assessment in the BioMAP Diversity Plus: KF3CT Assay (AID 2283069); conditions: primary human keratinocytes with fibroblasts;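 further: total protein by sulforhodamine B staining as a cytotoxicity measure; read 24 h after compound addition; fitted for both signal gain and loss against DMSO baseline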
Outline: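 Keratinocytes co-cultured with foreskin fibroblasts (human primary); chemical added, 24 h; fix 10% TCA, stain 0.1% SRB, A560. Bidirectional fit vs DMSO.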

[10] = read-out: Plasminogen activator inhibitor-1 (PAI1), SERPINE1 (gene 5054); experiment: BSK_hDFCGF_PAI1: BioMAP Diversity Plus: hDFCGF Assay for Plasminogen activator inhibitor-1 (PAI1) Biomarker Activity (AID 2283066); conditions: primary human foreskin fibroblasts; actives raise or lower the signal
Outline: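 Primary dermal fibroblasts (human foreskin), hDFCGF system; compound 24 h; PAI-1 by ELISA; bidirectional fit vs DMSO control.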

Measured: AC50

CC1=CC=C(C(C)C)CC1
not listed: [10]
inactive: all other assays above

Clc1cc(Cl)c(Cl)c(Cl)c1Cl
not listed: [10]
inactive: all other assays above

CC(c1cc(C(C)(C)C)cc(C(C)(C)C)c1O)c1cc(C(C)(C)C)cc(C(C)(C)C)c1O
not listed: [10]
inactive: all other assays above

C=CC(=O)OCCCCCCCC(C)C
active: [1] 20 µM | [2] 25.6 µM | [6] 12.3 µM | [10] 5.93 µM
not listed: [4]
inactive: all other assays above

c1ccc(Nc2cccc3ccccc23)cc1
active: [1] 20 µM and 14.5 µM | [2] 32.7 µM and 33.1 µM | [3] 29.6 µM and 28.8 µM | [4] 27.5 µM and 23.4 µM | [5] 30.7 µM and 30 µM | [6] 21.2 µM and 20 µM | [7] 30.7 µM and 37.7 µM | [8] 34.2 µM and 35.7 µM | [9] 31.8 µM and 34.8 µM

C[N+](C)(C)CCCNS(=O)(=O)C(F)(F)C(F)(F)C(F)(F)C(F)(F)C(F)(F)C(F)(F)C(F)(F)C(F)(F)F
inactive: [3] | [5] | [7]
active: [1] 46.1 µM and 48.7 µM | [2] 55.3 µM and 47.5 µM | [6] 38.9 µM and 50.2 µM | [10] 47.8 µM and 53.5 µM | [7] 47.6 µM | [8] 42.7 µM and 46.7 µM | [9] 49.8 µM and 51.4 µM

Cc1ccc([N+](=O)[O-])cc1N
inactive: all assays above

Cc1c(O)cccc1O
not listed: [10]
inactive: all other assays above

CC(Cl)COP(=O)(OCC(C)Cl)OCC(C)Cl (centres undefined)
not listed: [10]
inactive: all other assays above

CCCCC1C(=O)N(c2ccccc2)N(c2ccccc2)C1=O
not listed: [10]
inactive: all other assays above

Oc1c(Cl)cc(Cl)c(Cl)c1Cl
inactive: [1] | [4] | [5] | [9]
active: [2] 28.7 µM | [3] 32.1 µM | [6] 23.3 µM | [7] 20 µM | [8] 20 µM

COC(OC)(C(=O)c1ccccc1)c1ccccc1
not listed: [4]
inactive: all other assays above

COc1ccc(C(=O)/C(Br)=C\C(=O)O)cc1
inactive: [9]
active: [1] 15.4 µM and 20 µM | [2] 29.4 µM | [3] 28.6 µM and 20 µM | [4] 28 µM and 31.3 µM | [5] 33.5 µM and 30.7 µM | [6] 14.7 µM and 7.59 µM | [7] 20 µM | [8] 30.6 µM and 30.2 µM | [9] 32 µM

C1CNCCN1
not listed: [4]
inactive: all other assays above
